In PubChem BioAssay (EPA / NIEHS) one finds AC50 and outcome data, which are given here for eight compounds.

Results filed as inconclusive are left out. Calls of active or inactive are those of the source. Rule for the calls, unless noted: active = hit-call score of the fitted dose curve at least 0.9, where 1 is the maximum; inconclusive = response in the unintended direction; inactive = score below 0.9.

The target of assay [1] is human CYP2B6, CYP2B6 (gene 1555) (UniProt P20813). Put plainly: NVS_ADME_hCYP2B6: NovaScreen (NVS) CYP450-related Enzyme Activity (ADME) Assay for human CYP2B6 (AID 2283101). In a few lines: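 Cell-free recombinant enzyme assay with a fluorogenic substrate; fluorescence intensity read 1 hour after dosing. Loss of signal relative to acetonitrile negative control indicates inhibition. Primary screen run in duplicate at 10 uM, actives then tested in concentration series.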
Chain of human CYP2B6, CYP2B6 (gene 1555) (P20813 whole entry, looked up): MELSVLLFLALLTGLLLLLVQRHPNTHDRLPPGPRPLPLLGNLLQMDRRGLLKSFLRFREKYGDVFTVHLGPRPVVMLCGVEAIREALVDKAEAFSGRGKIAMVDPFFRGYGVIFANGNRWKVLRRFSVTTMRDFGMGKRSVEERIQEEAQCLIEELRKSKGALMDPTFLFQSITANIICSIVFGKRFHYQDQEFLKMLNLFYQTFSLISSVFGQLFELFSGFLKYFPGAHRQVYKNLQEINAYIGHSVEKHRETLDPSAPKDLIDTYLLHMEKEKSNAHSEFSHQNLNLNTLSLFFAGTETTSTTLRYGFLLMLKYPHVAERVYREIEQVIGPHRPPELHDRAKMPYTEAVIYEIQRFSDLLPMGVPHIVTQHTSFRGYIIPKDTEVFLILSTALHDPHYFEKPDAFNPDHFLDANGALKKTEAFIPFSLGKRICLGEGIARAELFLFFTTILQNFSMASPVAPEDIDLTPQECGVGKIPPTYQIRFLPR

For assay [2], the target named is human CYP1A2, CYP1A2 (gene 1544) (UniProt P05177). Put plainly: NVS_ADME_hCYP1A2: NovaScreen (NVS) CYP450-related Enzyme Activity (ADME) Assay for human CYP1A2 (AID 2283102).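 Note: potency for inhibition since loss of fluorescence marks reduced CYP1A2 activity.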 The essentials:
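Compounds were tested at 10 uM in duplicate against recombinant CYP1A2 produced in insect cells. Enzyme activity was measured by fluorescence 0.5 h after dosing, with loss of signal versus acetonitrile control. Active compounds were re-tested in concentration series.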

Assay [3] concerns the target Cytochrome P450 2C18 (Homo sapiens) (UniProt P33260). Kind of assay: NVS_ADME_hCYP2C18: NovaScreen (NVS) CYP450-related Enzyme Activity (ADME) Assay for human CYP2C18 (AID 2283103; active = hit-call score of the fitted dose curve at least 0.9, where 1 is the maximum; inactive = score below 0.9). The essentials:
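Enzyme activity measured by fluorescence 0.5 h after compound addition, using recombinant CYP2C18 and a specific substrate. Actives from duplicate 10 uM screening were retested in concentration series (top 20 uM); acetonitrile served as negative baseline.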

Assay [4] deals with Cytochrome P450 2C19 (Homo sapiens) (UniProt P33261). Put plainly: NVS_ADME_hCYP2C19: NovaScreen (NVS) CYP450-related Enzyme Activity (ADME) Assay for human CYP2C19 (AID 2283113).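 Note: potency for inhibition seen as loss of fluorescent signal.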 The essentials:
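Chemicals first screened in duplicate at 10 uM against recombinant human enzyme produced in insect cells; confirmed actives then run as concentration series. Fluorogenic substrate turnover read by fluorescence after 1 h, normalised to acetonitrile.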

The target in assay [5] is rat CYP1A2, Cyp1a2 (gene 24297) (UniProt P04799). Kind of assay: NVS_ADME_rCYP1A2: NovaScreen (NVS) CYP450-related Enzyme Activity (ADME) Assay for rat CYP1A2 (AID 2283115). In a few lines: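 Primary testing ran in duplicate at 10 uM, with actives re-tested across concentration series. Fluorescence intensity from substrate turnover by recombinant protein, measured 1 hour post-dosing, with signal loss scored against acetonitrile vehicle.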
Chain of rat CYP1A2, Cyp1a2 (gene 24297) (P04799 whole entry, looked up): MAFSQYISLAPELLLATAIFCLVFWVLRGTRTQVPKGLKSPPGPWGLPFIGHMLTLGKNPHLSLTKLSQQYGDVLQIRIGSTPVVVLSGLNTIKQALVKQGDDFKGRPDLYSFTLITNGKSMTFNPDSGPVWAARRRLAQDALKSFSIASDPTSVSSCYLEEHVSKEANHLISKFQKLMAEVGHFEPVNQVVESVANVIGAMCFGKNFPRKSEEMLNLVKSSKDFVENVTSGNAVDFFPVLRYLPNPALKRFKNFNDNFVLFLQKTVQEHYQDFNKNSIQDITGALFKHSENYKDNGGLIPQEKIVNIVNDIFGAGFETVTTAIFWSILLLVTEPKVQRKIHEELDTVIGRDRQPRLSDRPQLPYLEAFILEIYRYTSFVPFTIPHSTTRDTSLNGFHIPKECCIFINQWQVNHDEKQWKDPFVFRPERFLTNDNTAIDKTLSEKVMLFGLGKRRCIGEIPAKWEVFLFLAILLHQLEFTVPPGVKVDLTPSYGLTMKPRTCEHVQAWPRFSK

The test system of assay [6] is rat CYP3A1, gene 25642. Put plainly: NVS_ADME_rCYP3A1: NovaScreen (NVS) CYP450-related Enzyme Activity (ADME) Assay for rat CYP3A1 (AID 2283126). The essentials:
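Compounds went first at 10 uM duplicate, then to series with 20 uM maximum. Fluorescence from substrate turnover by the recombinant enzyme was measured 0.5 h post-dosing, inhibition scored against acetonitrile vehicle.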

Assay [7] deals with human CYP2D6, CYP2D6 (gene 1565) (UniProt P10635). Kind of assay: NVS_ADME_hCYP2D6: NovaScreen (NVS) CYP450-related Enzyme Activity (ADME) Assay for human CYP2D6 (AID 2283107). The essentials: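 Compounds were first tested in duplicate at 10 uM against recombinant enzyme produced in insect cells, with substrate turnover measured by fluorescence after 1 hour. Decreased signal, referenced to acetonitrile vehicle, was taken as reduced enzyme activity. Active chemicals went on to concentration-response testing.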
Chain of human CYP2D6, CYP2D6 (gene 1565) (P10635 whole entry, looked up): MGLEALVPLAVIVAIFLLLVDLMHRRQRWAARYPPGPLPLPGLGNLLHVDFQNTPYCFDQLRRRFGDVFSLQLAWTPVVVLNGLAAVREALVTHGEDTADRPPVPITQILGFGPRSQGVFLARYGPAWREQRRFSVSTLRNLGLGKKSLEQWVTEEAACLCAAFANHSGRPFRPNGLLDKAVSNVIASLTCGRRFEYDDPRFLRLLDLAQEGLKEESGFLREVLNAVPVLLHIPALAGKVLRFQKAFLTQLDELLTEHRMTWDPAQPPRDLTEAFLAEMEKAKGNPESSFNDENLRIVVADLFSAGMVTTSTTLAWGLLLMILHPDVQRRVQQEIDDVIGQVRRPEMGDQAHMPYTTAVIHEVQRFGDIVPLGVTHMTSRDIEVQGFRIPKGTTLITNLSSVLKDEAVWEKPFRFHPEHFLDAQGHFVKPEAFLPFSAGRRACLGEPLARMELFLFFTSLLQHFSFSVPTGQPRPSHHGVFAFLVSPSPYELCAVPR

Assay [8] deals with human CYP2J2, CYP2J2 (gene 1573) (UniProt P51589). Kind of assay: NVS_ADME_hCYP2J2: NovaScreen (NVS) CYP450-related Enzyme Activity (ADME) Assay for human CYP2J2 (AID 2283106). The essentials: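 Chemicals were first tested at 10 uM in duplicate, and hits meeting criteria such as 30% inhibition were run in singleton concentration series with a 20 uM top concentration. Enzyme activity of recombinant CYP2J2 was measured by fluorescence after 1 h, relative to acetonitrile.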

Assay [9] concerns the target human CYP2C9, CYP2C9 (gene 1559) (UniProt P11712). Kind of assay: NVS_ADME_hCYP2C9: NovaScreen (NVS) CYP450-related Enzyme Activity (ADME) Assay for human CYP2C9 (AID 2283108). The essentials:
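Cell-free assay of recombinant human CYP2C9 produced in Sf9 cells, with enzyme activity read by fluorescence intensity 0.75 h after compound addition. Loss of signal versus an acetonitrile negative control indicates inhibition. Primary screen used 10 uM in duplicate; actives were retested in concentration series.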

Assay [10] has as its target rat CYP2C11, Cyp2c11 (gene 29277) (UniProt P08683). Kind of assay: NVS_ADME_rCYP2C11: NovaScreen (NVS) CYP450-related Enzyme Activity (ADME) Assay for rat CYP2C11 (AID 2283118). In a few lines:
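Screened first at 10 uM in duplicate, hits followed by concentration-response. Recombinant rat enzyme activity monitored by fluorescence 0.33 h post-dosing, normalised to acetonitrile negative control.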

Assay [11] has as its target rat CYP2C13, Cyp2c13 (gene 171521) (UniProt P20814). Kind of assay: NVS_ADME_rCYP2C13: NovaScreen (NVS) CYP450-related Enzyme Activity (ADME) Assay for rat CYP2C13 (AID 2283121). In a few lines: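 Inhibition is read as decreased fluorescent product formation, referenced to acetonitrile vehicle. Cell-free recombinant rat Cyp2c13 reaction ran 0.75 hour; compounds first at 10 uM in duplicate, then concentration series for actives.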

Assay [12] deals with rat CYP2A2, Cyp2a2 (gene 24895) (UniProt P15149). Put plainly: NVS_ADME_rCYP2A2: NovaScreen (NVS) CYP450-related Enzyme Activity (ADME) Assay for rat CYP2A2 (AID 2283116). The essentials: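 Compounds first tested in duplicate at 10 uM, then in singleton concentration series up to 20 uM when over threshold. Activity of the recombinant enzyme read by fluorescence at 0.2 h, normalised to acetonitrile vehicle.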
Chain of rat CYP2A2, Cyp2a2 (gene 24895) (P15149 whole entry, looked up): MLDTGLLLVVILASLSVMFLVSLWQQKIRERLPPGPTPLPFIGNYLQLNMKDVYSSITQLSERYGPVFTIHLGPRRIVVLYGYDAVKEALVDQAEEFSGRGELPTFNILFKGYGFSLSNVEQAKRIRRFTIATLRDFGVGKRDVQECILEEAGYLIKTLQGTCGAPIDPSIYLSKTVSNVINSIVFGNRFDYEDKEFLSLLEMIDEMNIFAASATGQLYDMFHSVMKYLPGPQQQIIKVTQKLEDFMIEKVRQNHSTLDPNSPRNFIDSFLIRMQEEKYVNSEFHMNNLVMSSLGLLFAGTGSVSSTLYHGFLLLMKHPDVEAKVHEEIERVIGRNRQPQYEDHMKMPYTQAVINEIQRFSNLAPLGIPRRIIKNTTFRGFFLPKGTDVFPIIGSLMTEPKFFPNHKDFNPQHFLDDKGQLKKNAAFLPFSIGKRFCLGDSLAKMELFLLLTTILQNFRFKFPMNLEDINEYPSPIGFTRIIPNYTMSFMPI

The target of assay [13] is rat CYP2D2, Cyp2d26 (gene 25053) (UniProt P10634). Put plainly: NVS_ADME_rCYP2D2: NovaScreen (NVS) CYP450-related Enzyme Activity (ADME) Assay for rat CYP2D2 (AID 2283124). In a few lines:
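Single-concentration duplicate testing at 10 uM, followed by concentration-response (top 20 uM) for chemicals passing threshold. Enzyme activity of the recombinant rat isoform measured by fluorescence after 0.75 h, acetonitrile as baseline.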

The target in assay [14] is rat CYP2D1, Cyp2d1 (gene 266684) (UniProt P10633). Put plainly: NVS_ADME_rCYP2D1: NovaScreen (NVS) CYP450-related Enzyme Activity (ADME) Assay for rat CYP2D1 (AID 2283122). In a few lines:
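Rat CYP2D1 enzyme activity measured by fluorescence intensity in a cell-free format, 0.75 h post-dosing, acetonitrile as negative control. Screening at 10 uM in duplicate, with actives followed in concentration series up to 20 uM.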

Assay [15] has as its target rat CYP2A1, Cyp2a1 (gene 24894) (UniProt P11711). Kind of assay: NVS_ADME_rCYP2A1: NovaScreen (NVS) CYP450-related Enzyme Activity (ADME) Assay for rat CYP2A1 (AID 2283114; active = hit-call score of the fitted dose curve at least 0.9, where 1 is the maximum; inactive = score below 0.9). The essentials:
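Cell-free fluorescence enzyme-activity read on recombinant rat CYP2A1, taken 0.75 h post-dosing. Compounds were screened in duplicate at 10 uM, then hits tested in concentration series (max 20 uM); inhibition scored relative to acetonitrile baseline.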

Assay [16] concerns rat CYP2B1, gene 24300. Kind of assay: NVS_ADME_rCYP2B1: NovaScreen (NVS) CYP450-related Enzyme Activity (ADME) Assay for rat CYP2B1 (AID 2283117). In a few lines:
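Cell-free fluorescence enzyme assay, recombinant rat CYP2B1, 0.75 h after dosing. Single-concentration duplicates at 10 uM preceded concentration series (max 20 uM) for actives; acetonitrile as negative-control baseline.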

Chain of rat CYP2C11, Cyp2c11 (gene 29277) (P08683 whole entry, looked up): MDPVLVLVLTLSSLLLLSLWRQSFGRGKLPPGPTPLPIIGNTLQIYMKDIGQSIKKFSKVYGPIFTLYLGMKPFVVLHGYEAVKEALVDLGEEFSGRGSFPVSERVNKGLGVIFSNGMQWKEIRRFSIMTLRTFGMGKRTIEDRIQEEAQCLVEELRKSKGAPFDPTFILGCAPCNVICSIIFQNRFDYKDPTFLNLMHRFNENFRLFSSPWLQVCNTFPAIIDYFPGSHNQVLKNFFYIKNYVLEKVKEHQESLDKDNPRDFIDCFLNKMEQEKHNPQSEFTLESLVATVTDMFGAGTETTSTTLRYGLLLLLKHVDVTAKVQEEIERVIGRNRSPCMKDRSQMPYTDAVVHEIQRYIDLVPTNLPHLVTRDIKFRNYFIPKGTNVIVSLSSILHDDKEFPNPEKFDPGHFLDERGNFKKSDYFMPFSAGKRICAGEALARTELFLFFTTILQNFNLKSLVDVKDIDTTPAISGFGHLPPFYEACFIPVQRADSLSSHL
Chain of human CYP2C9, CYP2C9 (gene 1559) (P11712 whole entry, looked up): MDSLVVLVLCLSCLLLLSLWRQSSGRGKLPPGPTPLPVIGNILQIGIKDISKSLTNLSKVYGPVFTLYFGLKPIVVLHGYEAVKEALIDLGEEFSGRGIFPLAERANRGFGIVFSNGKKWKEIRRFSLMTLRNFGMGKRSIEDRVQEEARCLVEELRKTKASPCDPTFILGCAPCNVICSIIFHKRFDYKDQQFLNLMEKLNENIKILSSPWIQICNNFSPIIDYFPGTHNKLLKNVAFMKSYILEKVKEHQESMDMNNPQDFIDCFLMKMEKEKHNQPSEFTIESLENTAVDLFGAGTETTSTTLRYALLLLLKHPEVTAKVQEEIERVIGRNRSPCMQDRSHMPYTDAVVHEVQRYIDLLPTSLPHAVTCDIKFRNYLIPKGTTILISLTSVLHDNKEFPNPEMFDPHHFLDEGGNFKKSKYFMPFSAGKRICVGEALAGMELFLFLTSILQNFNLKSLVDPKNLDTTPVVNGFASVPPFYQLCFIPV
Chain of Cytochrome P450 2C18 (Homo sapiens) (P33260 whole entry, looked up): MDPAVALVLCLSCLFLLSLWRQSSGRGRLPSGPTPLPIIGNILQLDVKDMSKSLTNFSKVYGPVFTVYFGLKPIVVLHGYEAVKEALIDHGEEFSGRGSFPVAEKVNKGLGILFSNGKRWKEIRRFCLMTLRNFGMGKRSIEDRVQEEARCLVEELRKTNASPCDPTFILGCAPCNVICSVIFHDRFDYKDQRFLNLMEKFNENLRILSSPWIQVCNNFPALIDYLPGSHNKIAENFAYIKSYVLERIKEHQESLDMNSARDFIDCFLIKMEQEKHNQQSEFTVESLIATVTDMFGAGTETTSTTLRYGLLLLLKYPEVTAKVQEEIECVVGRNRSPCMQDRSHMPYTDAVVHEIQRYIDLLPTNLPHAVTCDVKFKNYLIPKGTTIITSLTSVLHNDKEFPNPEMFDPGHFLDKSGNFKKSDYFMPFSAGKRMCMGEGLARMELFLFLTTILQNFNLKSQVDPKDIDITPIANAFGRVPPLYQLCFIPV
Chain of human CYP1A2, CYP1A2 (gene 1544) (P05177 whole entry, looked up): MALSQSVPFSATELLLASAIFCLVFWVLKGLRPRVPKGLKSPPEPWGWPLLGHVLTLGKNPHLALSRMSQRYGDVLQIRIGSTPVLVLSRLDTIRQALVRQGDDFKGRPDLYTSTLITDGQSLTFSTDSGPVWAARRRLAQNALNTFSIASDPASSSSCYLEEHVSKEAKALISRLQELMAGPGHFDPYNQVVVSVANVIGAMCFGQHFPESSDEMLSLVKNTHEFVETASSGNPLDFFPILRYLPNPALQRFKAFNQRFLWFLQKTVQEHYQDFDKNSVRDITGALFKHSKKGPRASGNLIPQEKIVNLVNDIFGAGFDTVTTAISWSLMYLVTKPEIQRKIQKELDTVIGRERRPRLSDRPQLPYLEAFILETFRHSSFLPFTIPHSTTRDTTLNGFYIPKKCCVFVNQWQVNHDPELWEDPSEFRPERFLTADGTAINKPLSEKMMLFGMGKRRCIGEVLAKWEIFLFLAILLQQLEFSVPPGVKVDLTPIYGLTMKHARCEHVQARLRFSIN
Chain of rat CYP2A1, Cyp2a1 (gene 24894) (P11711 whole entry, looked up): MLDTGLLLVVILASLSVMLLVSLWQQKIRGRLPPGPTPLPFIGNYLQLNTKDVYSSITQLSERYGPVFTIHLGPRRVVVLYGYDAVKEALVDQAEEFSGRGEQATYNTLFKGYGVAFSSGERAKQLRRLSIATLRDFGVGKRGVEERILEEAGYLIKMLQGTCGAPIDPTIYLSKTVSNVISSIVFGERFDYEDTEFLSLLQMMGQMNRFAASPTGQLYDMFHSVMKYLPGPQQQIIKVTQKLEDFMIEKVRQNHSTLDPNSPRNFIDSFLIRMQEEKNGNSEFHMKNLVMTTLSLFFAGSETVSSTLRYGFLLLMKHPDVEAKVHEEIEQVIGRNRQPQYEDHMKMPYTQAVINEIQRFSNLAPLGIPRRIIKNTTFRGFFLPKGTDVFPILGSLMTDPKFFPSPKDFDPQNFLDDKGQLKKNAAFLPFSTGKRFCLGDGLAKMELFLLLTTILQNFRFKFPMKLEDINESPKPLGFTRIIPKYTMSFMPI
Chain of rat CYP2D2, Cyp2d26 (gene 25053) (P10634 whole entry, looked up, canonical isoform): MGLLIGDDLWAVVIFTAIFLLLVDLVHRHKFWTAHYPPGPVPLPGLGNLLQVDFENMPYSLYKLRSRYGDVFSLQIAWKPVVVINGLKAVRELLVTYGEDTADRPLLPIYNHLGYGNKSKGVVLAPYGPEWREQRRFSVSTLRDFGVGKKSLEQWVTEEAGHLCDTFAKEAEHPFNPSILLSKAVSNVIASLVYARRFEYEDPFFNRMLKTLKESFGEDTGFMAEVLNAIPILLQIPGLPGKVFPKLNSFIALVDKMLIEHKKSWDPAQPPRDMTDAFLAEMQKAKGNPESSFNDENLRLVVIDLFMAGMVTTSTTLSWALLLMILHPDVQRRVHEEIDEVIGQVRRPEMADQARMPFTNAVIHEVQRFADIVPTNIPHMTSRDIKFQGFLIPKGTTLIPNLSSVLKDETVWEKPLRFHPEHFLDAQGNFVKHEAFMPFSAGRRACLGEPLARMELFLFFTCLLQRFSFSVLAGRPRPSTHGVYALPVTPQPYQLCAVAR

With `CCOP(=O)(OCC)Oc1nc(Cl)c(Cl)cc1Cl`, the AC50 (in general, the midpoint of the concentration-response curve, whichever way the signal moves) in assay [1] is 8040 nM (active); in assay [2] it was 3360 nM (active); in [3] it was 6110 nM (active); in assay [4], 4090 nM (active); in assay [6], 7930 nM (active). The compound was classed as inactive in [5].
With `CSC(=O)c1c(C(F)F)nc(C(F)(F)F)c(C(=O)SC)c1CC(C)C`, the AC50 in assay [2] is 3300 nM (active); in [7], 6580 nM (active); in assay [4] it was 7010 nM (active).
As for `COc1ccc(-c2ccccc2)cc1NNC(=O)OC(C)C`, the AC50 is 956 nM (active) in assay [2]; 684 nM (active) in [3]; 407 nM (active) in assay [8]; 1070 nM (active) in assay [9]; 447 nM (active) in assay [4]; 1170 nM (active) in assay [11]. In addition, in [6], the AC50 is 2960 nM (active). For the same compound, the outcome in [7] and in [10] was inactive.
As to `N#Cc1c[nH]cc1-c1cccc2c1OC(F)(F)O2`, in assay [2], the AC50 is 353 nM (active). The call in [5] was inactive.
Turning to `CCN(CC)C(=O)C(C)Oc1cccc2ccccc12` (stereo not drawn), the concentration at half-maximal activity (AC50) in [1] was 5790 nM (active); in [3], 10800 nM (active); in [9], 4540 nM (active); in [4], 1150 nM (active); in assay [12] it was 5890 nM (active); in assay [10] it was 951 nM (active). The AC50 in [13] is 6020 nM (active); in assay [6], 4430 nM (active).
With `COC(=O)c1c(C(F)F)nc(C(F)(F)F)c(C2=NCCS2)c1CC(C)C`, the AC50 in assay [1] was 5930 nM (active); in [2] it was 561 nM (active); in assay [3] it was 1880 nM (active); in [4] it was 1270 nM (active); in [14], 5480 nM (active); in [6], 2320 nM (active).
For the compound `CO/N=C(/C1=NOCCO1)c1ccccc1Oc1ncnc(Oc2ccccc2Cl)c1F`, the AC50 was 933 nM (active) in [3]; 1410 nM (active) in assay [4]; 1570 nM (active) in assay [15]; 779 nM (active) in assay [10]; 705 nM (active) in assay [6].
In the case of `CC1(C)CCC(=Cc2ccc(Cl)cc2)C1(O)Cn1cncn1` (stereo not drawn), the AC50 was 2030 nM (active) in assay [3]; 289 nM (active) in [9]; 252 nM (active) in [4]; 1110 nM (active) in assay [15]; 299 nM (active) in assay [12]; 1840 nM (active) in assay [16]. The figures for the AC50 in assay [10] and in [6] were 384 nM (active) and 12.6 nM (active), respectively. Also, in [13], the call was inactive.
